Experimental findings from PubChem BioAssay are described below.

A number with no mark means an inactive call. How the calls were made is not given here.

In the experiment the test system is Aerobactin synthetase IucA (Klebsiella pneumoniae, hypervirulent). Nature of the experiment: biochemical IucA inhibition screen of LOPAC library by absorbance (AID 1346212).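 Further: 100% = no compound wells and 0% = no enzyme wells.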 The note with it: IucA enzyme assay, absorbance (OD) readout; active compounds read low;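 tested at 8 µM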.
One may read the remaining activity as the signal under treatment as a percentage of the control signal. In the case of `NC(=NCc1ccc(Cl)c(Cl)c1)NC(=O)c1nc(Cl)c(N)nc1N`, the remaining activity was 105%.
For `CC(N)=O` the value was 124%; for `Nc1ccc(-c2ccc3ccccc3n2)cc1`, 107%; for `CNC(=O)[C@H]1O[C@@H](n2cnc3c(NCc4cccc(I)c4)nc(Cl)nc32)[C@H](O)[C@@H]1O`, 103%.
As to `CC(C)N(CCC(=O)c1ccc2ccccc2c1)Cc1ccccc1`, the remaining activity was 112%.
The figure for `NC[C@@H]1O[C@H](C23CC4CC(CC(C4)C2)C3)Cc2c1ccc(O)c2O` is 111%; for `CCCCCCCCCCCCCCCC(=O)NCC(COP(=O)([O-])OCC[N+](C)(C)C)OCC` (centres undefined) it is 74.4%; for `CC[C@@H]1SC2(CCN(C)CC2)NC1=O` it is 91.6%.
For `CCOC(=O)C1=C(C)NC(C)=C(C(=O)OC)C1c1cccc(Cl)c1Cl` (centres undefined) the value was 99.8%; for `NCCNC(=O)c1ncsc1-c1cccc(F)c1`, 88.1%.
As to `CCCCCN(CCCCC)C(=O)C(CCC(=O)O)NC(=O)c1ccc(Cl)c(Cl)c1` (centres undefined), the remaining activity was 110%.
As for `NO`, the remaining activity is 100%.
The figure for `COC(=O)c1c(-c2cc(OC)c(OC)c(OC)c2)c2ccc(OCc3ccccn3)cc2c(=O)n1-c1ccc(N)cc1` is 86.8%; for `CN1Cc2sccc2C(c2ccc(O)c(O)c2)C1` (centres undefined) it is 120%; for `CN(C)CC/C=C1/c2ccccc2Sc2ccc(Cl)cc21` it is 115%.
For `O=C(O)Cc1c[nH]c2ccc(O)cc12` the value was 101%; for `O=C(O)/C=C/c1cnc[nH]1`, 101%.
For `O=C(CCCN1CCC(O)(c2cccc(C(F)(F)F)c2)CC1)c1ccc(F)cc1` the value was 101%.
`CN(C)c1ccc(/C=C2\C(=O)Nc3ccccc32)cc1`: the remaining activity is 95.7%.
As for `CN=c1nc(-c2ccccc2)n(-c2ccccc2)s1`, the remaining activity is 109%.
For `O=C(NCC1CCCCN1)c1cc(OCC(F)(F)F)ccc1OCC(F)(F)F` (centres undefined) the value was 91.1%.
For `CN1CCN(CC/C=C2/c3ccccc3Sc3ccc(S(=O)(=O)N(C)C)cc32)CC1` the value was 99.4%; for `CC(C)Cn1cnc2c(N)nc3ccccc3c21`, 102%; for `C[C@@H]1[C@@H]2Cc3ccc(O)cc3[C@@]1(C)CCN2CC1CC1`, 103%.
For `O=S(=O)(c1cccc2cnccc12)N1CCNCC1` the value was 121%.
For the molecule `CCn1c(=O)[nH]c2cc(Cl)c(Cl)cc21`, the remaining activity is 98.7%.
The figure for `COC1=C(OC)C(=O)c2ccccc2C1=O` is 109%; for `O=c1[nH]c2cc(Cl)ccc2c(O)c1-c1cccc(Oc2ccccc2)c1` it is 120%; for `COc1ccc(CCN(C)CCc2ccc(OC)c(OC)c2)cc1OC` it is 122%.
Regarding `O=C(O)C1CCCN(CCC=C(c2ccccc2)c2ccccc2)C1` (centres undefined), the remaining activity was 86.8%.
In the case of `Clc1ccc(N2CCN(Cc3c[nH]c4ncccc34)CC2)cc1`, the remaining activity was 92%.
For `O=C1N(c2ccccc2)c2ccccc2C1(Cc1ccncc1)Cc1ccncc1` the value was 114%; for `O=c1c2ccccc2nc2n1CCc1c-2[nH]c2ccccc12`, 82.9%; for `O=C(Cc1ccc(Cl)c(Cl)c1)OCCN1CCCC1`, 117%.
For `COC(=O)C(C)(N)Cc1ccc(O)cc1` (centres undefined) the value was 114%; for `CCN(CC)C(=O)c1ccc(O)c(OC)c1`, 122%; for `NOCC(=O)O`, 124%.
The figure for `C[C@]12CCC(=O)C=C1CC[C@@H]1[C@@H]2[C@@H](O)C[C@@]2(C)[C@H]1CC[C@]2(O)C(=O)COC(=O)CCC(=O)O` is 92.9%.
In the case of `CC[N+](CC)(CC)CCOc1ccc(/C=C/c2ccccc2)cc1`, the remaining activity was 118%.
